Shown are actives, neighbours in structure and some others; about 19% of the full set was active somewhere.
ELG1 repair inh: inhibitors of ELG1-dependent DNA repair in HEK293T cells; HEK293T ELG1-luciferase reporter, luminescence, 16 h; DNA damage induced by 5-fluorouridine; Potency, µM (titrated, usually from 46.1 µM), inactives show at the top dose activity change, negative = inhibition, usual class: inhibitors; 2.3% of 330,000 active; AID 504467; note: potency is the fitted concentration of half-maximal effect; nearly all actives have a fitted effect of over 55% in size
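Luminescence from the luciferase reporter, measured 30 min after ONE-Glo reagent at room temperature, was the read-out. Beforehand, 2,000 cells per well were exposed for 16 hr at 37 °C to 5-fluorouridine together with compound or vehicle.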
DT40 TDP1 no CPT: qHTS for Inhibitors of human tyrosyl-DNA phosphodiesterase 1 (TDP1): qHTS in cells in absence of CPT; DT40 Tdp1-/- hTDP1 cells, no CPT, ATP luminescence, 48 h; Potency, µM (top dose mostly 46.2 µM), for the others: top-dose activity change, negative = growth inhibition, hits mostly inhibitors; 15% of 420,000 active; note: potency is the fitted concentration of half-maximal effect; nearly all actives have a fitted effect of over 55% in size
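Compound effects on proliferation are scored in DT40 Tdp1-/-;hTDP1 cells in the absence of CPT. ATP levels (CellTiter-Glo luminescence) are recorded after a ≥48 hr, 37 °C incubation.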
TDP1 cell CPT: growth inhibition of DT40 Tdp1-/-;hTDP1 cells with camptothecin (screen for TDP1 inhibitors); chicken DT40 Tdp1-/-;hTDP1 cells + 20 nM CPT, ATP luminescence, 48 h; AID 686979; Potency, µM (series often up to 46.2 µM), inactives show at the top dose activity change, negative = growth inhibition, most hits filed as inhibitors; 12% of 420,000 active; note: potency is the fitted concentration of half-maximal effect; nearly all actives have a fitted effect of over 55% in size
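Chicken DT40 Tdp1-/- cells stably complemented with human TDP1 were seeded at 400 cells/well in medium containing 20 nM camptothecin, exposed to pin-transferred compounds, and grown at 37 °C for at least 48 hr. Viability was read as ATP luminescence.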
IL-1B inflam inh: inflammasome signaling inhibition, IL-1 beta readout | THP-1 LPS/ATP IL-1B secretion, AlphaLISA, 16 h; active compounds read low | activity change, % at 57.5 µM | 4.7% of 360,000 active; in the data active = activity change below about -50%; inconclusive = mostly about -30% to -49%
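THP-1 cells pretreated 1 hr with compounds (up to 57.5 uM final), then stimulated with LPS (250 ng/mL final) plus ATP (1.25 mM final); secreted IL-1B measured by AlphaLISA after 16 hr, decreased signal indicating inhibition.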
HT1080-NT tox: kills 2HG-producing HT-1080-NT fibrosarcoma cells. HT-1080-NT fibrosarcoma viability, CellTiter-Glo ATP luminescence, 48 h. Potency, µM (highest dose often 46.1 µM), for the others: at the top dose activity, negative = less viability, actives largely listed as cytotoxic. 1.6% of 360,000 active. AID 686970;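 note: NT is the 2HG producing partner of a matched IDH1 knockdown line; potency is the fitted concentration of half-maximal effect; 0% = DMSO-treated cells and -100% = media-only wells without cells; nearly all actives have a fitted effect of over 55% in size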
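Read-out is CellTiter-Glo luminescence after 10 minutes at room temperature, following 48 hours' compound treatment of HT-1080-NT cells (750 cells/well, RPMI, 5% FBS, 37 degrees C).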
HT1080 IDH1KD tx: kills HT-1080 cells with IDH1 knockdown; 2% of 360,000 active; Potency, µM (highest dose often 46.1 µM), without a hit: at the top dose activity, negative = toxicity, usual class: cytotoxic; HT-1080 IDH1 knockdown viability, ATP luminescence, 48 h; AID 686971;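 note: potency is the fitted concentration of half-maximal effect; 0% = DMSO wells and -100% = cell-free medium wells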
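Luminescent ATP read-out (CellTiter-Glo, 10 min at room temperature) after 48 h compound exposure at 37 °C gave viability of IDH1-knockdown HT-1080 cells. Activity was normalised to DMSO and cell-free wells, then fitted as concentration-response curves.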
The depositor's hits bear a star; ? = inconclusive; · = no result shown; [ ] = remark or other dose. Unless noted, calls come from the whole dose curve; as a rule, active = well fitted curve in the direction sought with a large enough effect; inconclusive = small, poorly fitted or top-dose-only effect, or another doubt; inactive = no such curve, though single readings can be large; an effect the other way counts as inactive or inconclusive. Unless noted, % is set by controls: 0 for no effect and ±100 for the full control effect.

SMILES	ELG1 repair inh	DT40 TDP1 no CPT	TDP1 cell CPT	IL-1B inflam inh	HT1080-NT tox	HT1080 IDH1KD tx
CNC(=O)/C(C#N)=C/c1cccc(Oc2ccccc2)c1	?	23µM*	26µM*	-102*	-18%	?
COc1cccc(N2CCN(C(=O)c3cc(C)oc3C)CC2)c1	-11%	13µM*	12µM*	11	?	?
CC(C)(C)OC(=O)N1CCN(c2ccc(NC(=O)Cn3nnc(-c4ccccc4)n3)cc2)CC1	7%	23µM*	?	-9	-16%	-12%
COc1ccc(C2SCCN2C(=S)Nc2cccc(Cl)c2)cc1 (stereo not given)	1%	16µM*	?	-26	-16%	-6%
Cc1cccc(OCC(=O)OCc2cc(=O)n3nc(C4CCCCC4)sc3n2)c1	·	-9%	-17%	·	·	·
COC(=O)c1ccc(N2C(c3cc(OC)cc(OC)c3)=Cc3ccc(-c4cccnc4)cc3C2CC(=O)C2CC2)cc1 (stereo not given)	·	?	?	22	-1%	-2%
Cc1ncc(-c2ccc(F)cc2)c(C2CCCN(Cc3cccc(O)c3)C2)n1 (stereo not given)	·	21µM*	?	·	·	·
COc1ccc(NC(=O)CCNC(=O)c2ccccc2Cl)cc1OC	16%	7%	-5%	0	10%	17%
CCc1nn(CC(=O)Nc2ccc(C)cc2C)c(=O)c2cc3sccc3n12	·	?	-16%	·	·	·
Cc1cnc(C(=O)Nc2ccc(N3CCN(C(=O)OC(C)(C)C)CC3)cc2)cn1	?	2.3µM*	4.6µM*	50	?	?
Nc1ncnc2c1ncn2[C@@H]1O[C@H](COP(=O)(O)OP(=O)(O)CP(=O)(O)O)[C@@H](O)[C@H]1O	·	-8%	3%	·	·	·
CCCC(C(=O)NC1CCCC1)N(C(=O)c1snc(C(N)=O)c1N)c1ccc(OCC)cc1 (stereo not given)	?	21µM*	-20%	-59*	1%	0%
COc1ccc(N2CCN(Cc3cc(=O)oc4cc5c(cc34)CCCC5)CC2)cc1	25%	13µM*	21µM*	0	-18%	7%
CCCCN1CC(COCc2ccccc2)Oc2cc(Br)ccc2S1(=O)=O (stereo not given)	·	?	?	1	2%	3%
Cc1ccc(OCCn2cnc3cc([N+](=O)[O-])ccc3c2=O)cc1	21µM*	?	?	16	-12%	-25%
COc1cccc(CC(=O)Nc2ccc3c(c2)OC2(CCCC2)O3)c1	?	?	18µM*	0	-4%	0%
NNC(=O)c1sc2cc(C(F)(F)F)cnc2c1-c1cccs1	1%	-15%	-17%	95	-1%	-20%
CN1CCN(c2ccccc2NC(=O)c2ccc(N3CCCCC3)c([N+](=O)[O-])c2)CC1	?	12µM*	12µM*	-63*	-25%	-22%
COc1ccc(CCNC(=O)CSc2nc3nc(C)c(Cc4ccc(C)cc4)c(C)n3n2)cc1OC	·	21µM*	?	·	·	·
CNC(=O)Cn1nc(-c2ccc(C)c(S(=O)(=O)N(C)C)c2)c2ccccc2c1=O	-4%	1%	1%	55	2%	5%
Cc1cc(F)ccc1NC(=O)C(C(C)C)N1Cc2ccccc2C1=O (stereo not given)	·	-27%	-13%	·	·	·
Cc1ccccc1NC(=O)c1ccc(Cl)c(NC(=O)c2cccnc2)c1	-5%	·	·	·	·	·
CC(C(=O)Nc1cccc([N+](=O)[O-])c1)[n+]1ccccc1 (stereo not given)	8%	-5%	3%	12	-2%	4%
CCN(CC)C(=O)c1ccccc1NC(=O)CN1C(=O)c2ccccc2C1=O	18%	8%	13%	22	7%	18%
CCn1c(SCc2ccc(Cl)c(Cl)c2)nnc1C(C)NC(=O)c1ccc(OC)cc1 (stereo not given)	?	16µM*	16µM*	-8	6%	5%
SMILES	ELG1 repair inh	DT40 TDP1 no CPT	TDP1 cell CPT	IL-1B inflam inh	HT1080-NT tox	HT1080 IDH1KD tx
Cn1c(N)c(C(=O)COC(=O)c2cc(C(F)(F)F)nc3ccccc23)c(=O)n(Cc2ccccc2)c1=O	0%	?	23µM*	11	-3%	2%
O=C1c2ccccc2-c2cc([N+](=O)[O-])c([N+](=O)[O-])cc21	·	0.5µM*	0.4µM*	·	·	·
COc1ccccc1C1CN(Cc2cnn(C)c2)Cc2ccccc2O1 (stereo not given)	·	-23%	16%[9.04 µM]	·	·	·
Cc1nn(CCCC(=O)N2CCN(c3ccc(F)cc3)CC2)c(C)c1[N+](=O)[O-]	?	21µM*	16µM*	-24	-3%	-2%
CC(C)C1C(=O)Nc2ccc(S(=O)(=O)NCc3ccc(Cl)cc3)cc21 (stereo not given)	·	16µM*	23µM*	·	·	·
COc1cccc(N(C(=O)c2snc(C(N)=O)c2N)C(C(=O)NCc2ccccc2)c2ccc(O)cc2)c1 (stereo not given)	?	18µM*	?	-53*	-17%	-4%
CC(C)n1c(O)c(N=NC(=O)Cc2csc(N3CCOCC3)n2)c2ccccc21	?	?	?	8	15%	7%
CC(=O)N1c2ccc(S(=O)(=O)NCC3CCC(C(=O)NCc4ccccc4)CC3)cc2CC1C (stereo not given)	9%	-12%	?	-3	-1%	-11%
O=S(=O)(c1ccccc1)N1CCCc2ccccc21	3%	·	·	·	·	·
FC(F)(F)c1cc(Cc2nc3ccccc3n2C(CCc2ccccc2)c2nc3ccccc3[nH]2)cc(C(F)(F)F)c1 (stereo not given)	·	7.3µM*	7.3µM*	5	21µM*	?
COc1cc(C2C(C#N)=C(N)Oc3cc4c(cc32)OCO4)cc(OC)c1OC (stereo not given)	?	0.16µM*	0.18µM*	81	0.037µM*	0.029µM*
Cn1c(=O)c2c(-c3ccccc3)n(C3CCCCC3)cc2n(C)c1=O	4%	9.2µM*	18µM*	-13	6%	17%
Cc1ccc(NC(=O)CN(C)C(=O)CNC(=O)c2sc3ccccc3c2Cl)cc1	?	?	?	·	7%	4%
COc1ccc(-c2cc(C(=O)OCC(=O)c3c(N)n(C)c(=O)n(C)c3=O)c3ccccc3n2)cc1	9%	1.6µM*	4.1µM*	-53*	20%	12%
Cc1cc(=O)[nH]c2nnc(SCc3ccc(Cl)c(Cl)c3)n12	·	-3%	-13%	·	·	·
